Screens deposited in PubChem by National Center for Advancing Translational Sciences (NCATS).
Rows were chosen to be rich in hits. Some 8% of all compounds tested hit in one or more screens of this group.
SARS PLpro yeast: blocks SARS-CoV papain-like protease in a yeast assay; S. cerevisiae expressing SARS-CoV PLpro, growth rescue; 330,000 tested, 0.19% active; Potency, µM (series often up to 32.9 µM), inactives show top-dose activity, positive = growth rescue, usual class: activators; calls by dose curve; further: potency means the concentration at half of the fitted maximal effect; 0% is about no effect; nearly all actives have a fitted effect of over 55% in size
LASV entry inh: Lassa virus entry inhibition; AID 540256; 300,000 tested, 1.2% active; Potency, µM (titrated, usually from 37.9 µM), without a hit: top-dose activity change, negative = inhibition, usual class: inhibitors; Lassa virus pseudotype entry inhibition, cell reporter; calls by dose curve; tested in HEK293 cells; further: potency means the concentration at half of the fitted maximal effect; on the % scale 0 is the no-effect control and ±100 the full control effect; nearly all actives have a fitted effect of over 50% in size
HCMV inh: blocks human cytomegalovirus replication | HFF cells, HCMV-luciferase reporter, 72 h; active compounds read low | activity change, negative = inhibition, % at 57.5 µM | 410,000 tested, 4.5% active; in the data active means activity change below about -60%; inconclusive means no clear call, values can overlap the other calls; inactive means above about -39%; further: on the % scale 0 is the no-effect control and ±100 the full control effect
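Luciferase read-out from HCMV-luciferase-infected HFFs (MOI 1 PFU/cell) 72 h post infection at 37C; compounds added after 16 h cell attachment; activity normalized between buffer-only basal and Salinomycin (10uM) inhibitor controls.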
HCV inh: blocks hepatitis C virus; Huh7.5.1 HCVcc-Cre infection, luciferase reporter, 44 h; Potency, µM (titrated, usually from 41.8 µM), without a hit: at the highest dose activity change, negative = inhibition, hits mostly inhibitors; 340,000 tested, 3.4% active; AID 651820; further: potency means the concentration at half of the fitted maximal effect; on the % scale 0 is the no-effect control and ±100 the full control effect
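Seed cells (1,000/well) for 4 h; treat with compound and infect with HCVcc-Cre, moi about 0.5. Incubate 44 h, then detect luciferase activity.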
Marburg entry inh: inhibitors of Marburg virus binding or cell entry; Marburg virus pseudotyped entry inhibition, cell reporter; Potency, µM (highest dose often 37.8 µM), for inactives: at the top dose activity change, negative = inhibition, most hits filed as inhibitors; 300,000 tested, 1.8% active; AID 540276; calls by dose curve; tested in HEK293 cells; further: potency means the concentration at half of the fitted maximal effect; on the % scale 0 is the no-effect control and ±100 the full control effect
FMDV inh: blocks foot and mouth disease virus | Potency, µM (highest dose often 57.9 µM), inactives show at the top dose activity change, negative = inhibition, hits mostly inhibitors | 410,000 tested, 1.2% active | FMDV antiviral cell-based qHTS; calls by dose curve; tested in HEK293T cells; further: read-out not given here; potency means the concentration at half of the fitted maximal effect; on the % scale 0 is the no-effect control and ±100 the full control effect; nearly all actives have a fitted effect of over 45% in size
HCV inh confirm: HCV inhibition, cherry-pick confirmation | Potency, µM (doses to about 41.8 µM), without a hit: at the top dose activity, negative = inhibition, actives largely listed as inhibitors | 640 tested, 78% active | AID 720575 | shares compounds with HCV inh | HCVcc-Cre infectious virus cell assay, luciferase, inhibition; further: potency means the concentration at half of the fitted maximal effect; nearly all actives have a fitted effect of over 80% in size
HCV cytotox: counter-screen for HCV inhibitors: host cell cytotoxicity; shares compounds with HCV inh; HCV host cell line cytotoxicity counterscreen; Potency, µM (highest dose often 41.8 µM), for inactives: at the highest dose activity change, negative = cytotoxicity, actives largely listed as inhibitors; 640 tested, 22% active;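 further: potency means the concentration at half of the fitted maximal effect; 44 h compound exposure; on the % scale 0 is the no-effect control and ±100 the full control effect; nearly all actives have a fitted effect of over 55% in size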
Starred values were filed as active, the others as inactive; ? = inconclusive; . = not tested or not shown; [ ] = another dose, or the depositor's remark. Unless noted, the call rests on the fitted dose curve; in most records, active means well fitted curve in the direction sought with a large enough effect; inconclusive means small, poorly fitted or top-dose-only effect, or another doubt; inactive means no such curve, though single readings can be large; an effect the other way counts as inactive or inconclusive.

SMILES	SARS PLpro yeast	LASV entry inh	HCMV inh	HCV inh	Marburg entry inh	FMDV inh	HCV inh confirm	HCV cytotox
COc1cccc(NC(=O)c2oc3ccccc3c2NC(=O)C2CC2)c1	-2%	?	-17	?	?	-22%	?	23%
CC(C)n1cc(/C=C(\C#N)S(=O)(=O)c2ccccc2)c2ccccc21	0%	-12%	54	8.9µM*	?	4%	?	-13%
CCN1CCN(c2ccc(NC(=O)c3cccc(OCc4ccccc4)c3)cc2)CC1	11%	-1%	-15	4.5µM*	?	-5%	8.9µM*	7%
Cc1ccnc(NC(=O)CCCOc2cc(=O)n(C)c3ccccc23)c1	3%	-39%	-101*	3.5µM*	?	4%	7.9µM*	?
Cc1ccc(CCNC(=O)Cn2c(-c3cccs3)cc3ccccc32)cc1	.	7%[46.1 µM]	3	.	.	-23%	.	.
c1coc(CNc2nc3nonc3nc2NCc2ccco2)c1	-2%	-10%	-72*	?	?	?	2.2µM*	-23%
NC(=S)NN=Cc1nccc2ccccc12	.	?	-98*	2.8µM*	?	11%	6.3µM*	?
O=C(O)c1cccc(Nc2nc(-c3cccnc3)nc3ccccc23)c1	9%	7%	-30	18%	-4%	-13%	.	.
COc1ccc(CNC(=O)CCCN2C(=O)COc3ccc(C)cc32)cc1	.	.	-15	.	-11%[46.1 µM]	-17%	.	.
Clc1ccc(CSc2ncn[nH]2)cc1	-5%	13%	-3	-2%	1%	29%	.	.
COc1ccccc1CNC(=O)CN1C(=O)COc2ccc(S(=O)(=O)Nc3ccccc3)cc21	.	-16%[46.1 µM]	-19	.	.	39%	.	.
Nc1nc2c(s1)CCc1ccccc1-2	-11%	.	-16	5%	.	19%	.	.
COc1ccccc1CC(=O)Nc1cc2oc3ccccc3c2cc1OC	-6%	4%	-8	4µM*	?	.	13µM*	22%
CC(C)Cn1c(=O)c2sccc2n2c(CCCC(=O)NCC(C)c3ccccc3)nnc12 (centres undefined)	.	?	?	.	.	-17%	.	.
Cc1nc(C)n(CC(=O)N2CCOc3ccc(CN4CCN(C)C[C@@H]4c4ccccc4)cc3C2)n1	.	.	.	.	.	-15%	.	.
COCCCNCCOCCOc1ccccc1-c1ccccc1	-12%	?	-36	7.9µM*	?	12%	?	?
Cc1ccc(-n2nc3ccc(NC(=O)COc4ccccc4C)cc3n2)cc1	.	5%[46.1 µM]	56	.	.	-8%	.	.
COc1ccc2c(c1)CCC(=O)C(C)CCO2 (centres undefined)	.	.	4	.	.	.	.	.
CCn1cc(/C=C/c2cc[n+](C)cc2)c2ccccc21	-1%	.	-97*	2.5µM*	.	-22%	1.8µM*	4µM*
CN1CCc2nc(SCCOc3ccccc3)c(C#N)cc2C1	-8%	-7%	0	3.5µM*	-19%	.	?	6%
CCCCOc1ccc(Cn2c(=O)sc3ccccc32)cc1OC	.	-21%[46.1 µM]	12	.	10%[46.1 µM]	3%	.	.
Cn1c(CN2CCCC2)nc2cc(NC(=O)COc3ccc(Cl)cc3)ccc21	0%	20%	6	?	?	.	.	.
FC(F)(F)c1cc(-c2ccco2)nc(NCc2ccccc2)n1	-17%	0%	-12	?	-13%	-26%	.	.
Cc1ccc(-n2nnnc2SCCNS(=O)(=O)c2ccccc2)cc1C	-10%	-13%	-19	?	?	.	14µM*	-17%
CCC(=O)c1cc2c(cc1NC(=O)c1ccccc1)OCCO2	6%	-11%	5	4µM*	3%	.	4µM*	28%
SMILES	SARS PLpro yeast	LASV entry inh	HCMV inh	HCV inh	Marburg entry inh	FMDV inh	HCV inh confirm	HCV cytotox
COc1ccc(-c2ccc3oc(-c4ccc(OC)cc4)c(C#CCCO)c3c2)cc1	.	.	18	1.1µM*	.	-23%	2.2µM*	15%
c1ccc(Nc2nc(-c3ccncc3)nc3ccccc23)cc1	10%	-8%	38	?	?	?	5µM*	-95%
COc1cc(NC(=O)c2ccc(COc3ccccc3Br)o2)cc(OC)c1OC	-4%	?	20	5µM*	-19%	-24%	11µM*	1%
CCc1ccc(C2C(=O)c3ccccc3C2=O)cc1	.	-18%[46.1 µM]	8	-4%	?	10%	.	.
CN(C)CCNC(=O)C(=O)NCC(c1cccnc1)N1CCN(c2ccccc2)CC1 (centres undefined)	.	-28%[46.1 µM]	5	.	.	-1%	.	.
COc1ccc(OCC(O)Cn2c(=N)n(CCN3CCOCC3)c3ccccc32)cc1 (centres undefined)	-2%	6%	-18	-19%	?	11%	.	.
COCCCNC(=O)CC1C[C@H](C(=O)N2CCCCC2)[C@@]2(CCc3ccccc3)c3[nH]c4ccc(OC)cc4c3CCN2C1=O (some centres undefined)	20%	.	-26	19%	1%	7%	.	.
COc1ccc(-n2cc(-c3ccc(C)cc3)[n+]3c2SCC3)cc1	-21%	?	-102*	?	1.3µM*	11µM*	13µM*	13µM*
COc1ccc(CNC(=O)c2ccc3c(=O)n4c(nc3c2)CCCCC4)cc1OC	1%	?	-74*	?	?	?	7.9µM*	?
COC(=O)c1sc2ncn(CC(=O)NCCc3ccc(OC)c(OC)c3)c(=O)c2c1C	1%	-1%	46	-27%	2%	-22%	.	.
COC(=O)c1cc2c(C)cc3ccc(C)cn3c-2c1C(=O)OC	3%	-13%	-21	4µM*	1%	0%	11µM*	43%
COc1ccc(CCNC(=O)c2c(C)oc3ncnc(N4CCOCC4)c23)c(OC)c1	.	?	-2	.	.	0%	.	.
CC(=O)c1ccc[nH]1	.	.	.	.	.	11%	.	.
O=c1cc(CN2CCN(S(=O)(=O)c3ccc4ccccc4c3)CC2)nc2sccn12	-6%	-6%[46.1 µM]	-17	-17%	2%[46.1 µM]	5%	.	.
COc1ccc(N2CCN(S(=O)(=O)c3ccc4c(c3)NC(=O)C(C)S4)CC2)cc1 (centres undefined)	9%	?	0	?	?	-28%	.	.
C/C(=N\Nc1ccc2nncn2n1)c1ccccn1	-3%	?	-96*	2µM*	?	23%	5.6µM*	?
CCOC(=O)c1c(C)n(C)c2cc(Br)c(OC)cc12	0%	4%	-28	7.9µM*	4%[14.2 µM]	-14%	14µM*	16%
CC(=O)c1ccc(NC(=O)Cn2c(=O)oc3cc(S(=O)(=O)N4CCCCC4)ccc32)cc1	.	.	6	.	30%[46.1 µM]	3%	.	.
